# ELG1 genotox = inducers of genotoxicity in HEK293T ELG1-luciferase cells; hit rate 1.3% among 330,000; AID 504466; HEK293T ELG1-luciferase reporter, luminescence, 16 h; Potency, µM (top dose mostly 46 µM), most hits filed as activators; also: nearly all actives have a fitted effect of over 60% in size
#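 Quantitative HTS format in 1536-well plates. HEK293T ELG1-luciferase reporter cells receive test compound and are incubated 16 hr at 37 °C, 5% CO2; ONE-Glo added, 30 min room temperature, then luminescence read.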
# SMN2 splice enh = enhancers of SMN2 splice variant expression. HEK293 SMN2-luciferase splicing reporter, luminescence, 30-36 h. hit rate 2.8% among 210,000. Potency, µM (top dose mostly 46.1 µM), hits mostly activators; also: nearly all actives have a fitted effect of over 55% in size
#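 qHTS luciferase splicing reporter: luminescence rises when SMN2 exon 7 is included in transfected HEK293 cells. Compound exposure lasted 30-36 h at 37C, with 4.5 mM final sodium butyrate as control, followed by a ONE-Glo read.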
# NPC1 prom act = activators of NPC1 promoter; AID 485313; hit rate 2.4% among 320,000; Huh7 NPC1 promoter luciferase reporter, 24 h; Potency, µM (top dose mostly 9.22 µM), most hits filed as activators; also: nearly all actives have a fitted effect of over 60% in size
#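 In 1536-well qHTS, Huh7 cells harboring an NPC1 promoter–luciferase construct received compound for 24 h; activation was quantified by luminescence following luciferase reagent addition.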
# FLuc modulator = firefly luciferase modulation, counter-screen for miR-21 project | P08659 | purified FLuc, Km substrates, luminescence inhibition | Potency, µM (highest dose often 57.5 µM), hits mostly inhibitors | hit rate 6.9% among 360,000; also: nearly all actives have a fitted effect of over 55% in size
# Target sequence (P08659 whole entry, looked up): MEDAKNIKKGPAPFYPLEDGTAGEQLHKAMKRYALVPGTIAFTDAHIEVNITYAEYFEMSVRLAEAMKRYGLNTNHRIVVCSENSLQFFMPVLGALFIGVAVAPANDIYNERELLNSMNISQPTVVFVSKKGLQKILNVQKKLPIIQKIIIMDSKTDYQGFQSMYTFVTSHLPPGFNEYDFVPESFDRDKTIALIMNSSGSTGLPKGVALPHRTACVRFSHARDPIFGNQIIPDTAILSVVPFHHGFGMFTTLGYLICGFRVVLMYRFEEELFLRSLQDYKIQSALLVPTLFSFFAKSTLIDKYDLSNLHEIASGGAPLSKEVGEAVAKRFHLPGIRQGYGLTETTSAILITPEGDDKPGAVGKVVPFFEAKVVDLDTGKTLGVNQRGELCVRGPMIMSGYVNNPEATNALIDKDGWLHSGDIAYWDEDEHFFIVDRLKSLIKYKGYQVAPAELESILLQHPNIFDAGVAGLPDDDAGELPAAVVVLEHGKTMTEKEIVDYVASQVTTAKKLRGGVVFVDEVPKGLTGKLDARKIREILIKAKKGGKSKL
#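 Purified P. pyralis luciferase, 10 nM final, with Km-level 10 uM D-luciferin and 10 uM ATP in 50 mM Tris acetate pH 7.5, 10 mM Mg acetate, 0.01% Tween-20, 0.05% BSA; 6-point qHTS titration about 60 µM downward; luminescence read.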
# Rab9 prom act = Rab9 promoter activation; Huh7 Rab9 promoter-luciferase reporter, luminescence, 24 h; Potency, µM (doses to about 9.22 µM), usual class: activators; hit rate 2.8% among 320,000; also: nearly all actives have a fitted effect of over 60% in size
#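 Cells were plated at 1500 per well in reduced-serum medium with 10% FBS and left 2 h. Compound in DMSO was then added for 24 h at 37 °C. Reporter signal was read by luminescence after 10 min with luciferase detection reagent.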
# ELG1 DNA repair = ELG1-dependent DNA repair inhibition. HEK293T ELG1-luciferase reporter, luminescence, 16 h; DNA damage induced by 5-fluorouridine. AID 504467. hit rate 2.3% among 330,000. Potency, µM (titrated, usually from 46.1 µM), usual class: inhibitors; also: nearly all actives have a fitted effect of over 55% in size
#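 Quantitative HTS, concentration-response format. 2,000 cells/well co-treated with 5-fluorouridine and compound, 16 hr in 5% CO2 at 37 °C; ONE-Glo luminescence read after 30 min.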
# A number is an active result; n = inactive; u = inconclusive; x = no result shown; [ ] = dose if it differs, or a comment. In the library only some 9.3% were active in any assay of this set; here they are far more common. Calls follow the shape of the dose curve; as a rule, active = well fitted curve in the direction sought with a large enough effect; inconclusive = small, poorly fitted or top-dose-only effect, or another doubt; inactive = no such curve, though single readings can be large; an effect the other way counts as inactive or inconclusive.
SMILES,ELG1 genotox,SMN2 splice enh,NPC1 prom act,FLuc modulator,Rab9 prom act,ELG1 DNA repair
Cc1cccc2sc(NNC(=O)c3cc(=O)c4ccccc4o3)nc12,u,x,u,4.78µM,u,u
c1ccc(Cn2nc(-c3ccccc3)nc2-c2ccccc2)cc1,u,n,n,21µM,n,u
N#Cc1cc2cc3c(cc2nc1SCC(=O)N1CCCC1)OCCO3,n,x,u,n,u,u
O=C(Nc1ccc(S(=O)(=O)Nc2cnc3ccccc3n2)cc1)c1ccc(Br)o1,n,n,n,17µM,n,n
O=Cc1cc2cc3c(cc2nc1Cl)OCCO3,u,x,n,n,n,u
COc1ccccc1C1CCN(c2cc(O)ccc2[N+](=O)[O-])CC1,n,x,n,n,n,11.6µM
N#CC1(c2ccccc2)CCC(=O)N1Cc1ccccc1 (configuration not stated),n,x,n,n,n,n
Cc1ccnc(SCc2cn3c(C)cccc3n2)n1,n,n,n,u,n,u
COCCn1c(C)cc(C(=O)CN2CCCCC2)c1C,n,n,n,n,n,n
N#Cc1ccc(Nc2nn3c(=O)c4ccccc4nc3s2)cc1,x,x,x,n,x,x
COc1ccc(Nc2nc(NCC3CCCO3)c3ccccc3n2)c(OC)c1 (configuration not stated),n,n,n,23.9µM,n,13µM
COC(=O)c1cccc(NC(=O)NC(=O)c2ccccc2Cl)c1,u,x,1.26µM,10.7µM,0.355µM,u
COCC(C)n1c(C)cc(C(=O)COC(=O)c2nn(C)c(=O)c3ccccc23)c1C (configuration not stated),n,x,x,x,x,u
COc1ccc(-c2nc(-c3ccccc3OC)no2)cc1OC,n,u,3.5µM,15µM,u,u
Cc1nc(NC(=O)c2ccco2)sc1-c1csc(Nc2ccc(Cl)cc2Cl)n1,n,n,n,u,n,13µM
CCOc1ccccc1C(=O)N(Cc1ccc(N(C)C)cc1)Cc1ccco1,x,n,x,n,x,x
Cc1nc(NC(=O)c2ccco2)sc1-c1csc(Nc2ccc(Cl)cc2)n1,n,n,n,11µM,n,18µM
Cc1nc(N)sc1C(=O)N/N=C/c1ccccc1[N+](=O)[O-],n,14µM,2.8µM,n,2µM,u
Cc1cccc(C)c1OCC(O)CNS(=O)(=O)c1ccccc1C(=O)N1CCCCC1 (configuration not stated),n,n,n,n,n,16.4µM
Cc1cnc(NC(=O)C2COc3ccccc3O2)s1 (configuration not stated),u,10µM,0.1µM,0.675µM,0.316µM,u
Cn1c(SCc2ccccc2)nnc1-c1ccc2nonc2c1,n,x,n,n,n,u
COc1ccc(NC(=O)c2ccc3nc(C)sc3c2)cc1,u,x,1µM,u,1µM,u
CCOc1ccc(NC(=O)N(Cc2ccc(C)cc2)Cc2ccccn2)cc1,n,x,n,n,n,n
CSc1nc2ccc(NC(=O)c3ccco3)cc2s1,8.2µM,x,2.82µM,9.53µM,2.51µM,u
COc1ccccc1CNCC(=O)Nc1ccc(N(C)C)cc1,n,x,n,u,n[1.84 µM],u
SMILES,ELG1 genotox,SMN2 splice enh,NPC1 prom act,FLuc modulator,Rab9 prom act,ELG1 DNA repair
COc1cc(C(=O)Oc2cccc(Nc3ncnc4ccccc34)c2)cc(OC)c1OC,n,n,n,u,n,2.9µM
O=[N+]([O-])c1ccc(Nc2nc3ccccc3s2)cc1,x,n[9.22 µM],x,x,x,x
C/C(=N\NC(=O)c1ccccc1)c1c(C)[nH]n(-c2ccccc2)c1=O,n,x,n,n,n,u
O=C(Cn1ccc([N+](=O)[O-])n1)N1CCCc2ccccc21,u,n,n,17µM,n,u
Cc1nc2ccccc2c(=O)n1CCCO,n,n,n,n,n,n
O=C(Nc1nc2ccccc2s1)c1cc(-c2ccccc2)nn1-c1ccccc1,n,n,n,u,n,u
Cc1ccc(NC(=O)Cn2nc(C)c(S(=O)(=O)N(C)C)c2C)cc1,n,n,n,n,n,n
COc1cccc(NC(=O)c2oc3ccc(S(=O)(=O)N4CCOCC4)cc3c2C)c1,n,x,n,n,n,21µM
O=C(CC(Nc1ccccc1Cl)C(=O)O)c1ccccc1 (configuration not stated),2.91µM,n,n,4.78µM,n,u
Cn1cc(/C=C2\SC(=S)N(NC(=O)c3ccccc3)C2=O)c2ccccc21,n,n,n,u,n,n
O=C(Nc1ccccc1C(F)(F)F)N1CCOc2ccc(Cl)cc21,x,x,x,n,x,x
CCN(CC)C(=O)Oc1ccc2c(c1)O/C(=C\c1ccco1)C2=O,n,x,u,3µM,u,u
O=C(CSCc1cc(=O)[nH][nH]1)Nc1ccc(F)cc1,n,x,n,n,n,n
COc1cc2c(cc1OC)-c1cc(NC3CCCC3)nc(=O)n1CC2,u,x,n,n,n,u
CC1(C(=O)OCC(=O)NCCNC(=O)COC(=O)C2(C)CC2(Cl)Cl)CC1(Cl)Cl (configuration not stated),n,x,n,n,n,n
COc1cccc(/C=C(\C#N)c2nc3ccc(C)cc3[nH]2)c1,x,n,x,3.4µM,x,x
O=C(CSc1nc(-c2ccccc2)no1)N1CCN(c2ccccc2F)CC1,x,x,x,n,x,x
CC1CN/C(=C\C(=O)c2ccccc2)C(=O)N1 (configuration not stated),u,10µM,2.82µM,12µM,3.98µM,u
COc1ccc(NC(=O)c2ccc(Cc3ccc(C)cc3)o2)cc1,n,n,n,15.1µM,n,n
CC(C)Oc1ccc(C(=O)NCC(=O)OCC(=O)N(C)Cc2cccs2)cc1,n,n,n,15µM,n,n
O=C(Nc1nccs1)c1ccc(CSc2ccccc2)o1,n,x,3.16µM,5.36µM,2µM,u
COc1ccc(NC(=O)COc2ccc(N(C)S(=O)(=O)c3ccc(Cl)cc3)cc2)cc1OC,n,x,n,n,n,u
CCOc1ncccc1C(=O)OCc1ccc(C(=O)OC)cc1,u,14µM,n,u,n,u
CCOC(=O)Cc1csc(NC(=O)/C=C/c2ccc(Br)o2)n1,n,x,n,6.7µM,n,u
CS(=O)(=O)N(Cc1nc(-c2ccc(F)cc2)no1)c1ccccc1Cl,n,x,n,n,n,u
CCn1c(SCC(=O)Nc2ccc(F)cc2)nc2ccccc2c1=O,n,x,n,n,n,n
COc1cccc(/C=C2\Oc3cc(OCC(=O)N4CCCCC4)ccc3C2=O)c1OC,n,x,n,9.5µM,n,n
Cc1sc(NC(=O)Nc2ccccc2)c(C(N)=O)c1C,n,x,u,7.57µM,2µM,u
